# VDR inhibitor – vitamin D3 receptor (human) inhibition. P11473. actives 0.93% (n = 400,000). VDR-SRC2-3 peptide fluorescence polarization, 2 h. Potency, µM, inactives show max response, negative = inhibition, most hits filed as inhibitors. AID 504847
# Target sequence (P11473 whole entry, looked up): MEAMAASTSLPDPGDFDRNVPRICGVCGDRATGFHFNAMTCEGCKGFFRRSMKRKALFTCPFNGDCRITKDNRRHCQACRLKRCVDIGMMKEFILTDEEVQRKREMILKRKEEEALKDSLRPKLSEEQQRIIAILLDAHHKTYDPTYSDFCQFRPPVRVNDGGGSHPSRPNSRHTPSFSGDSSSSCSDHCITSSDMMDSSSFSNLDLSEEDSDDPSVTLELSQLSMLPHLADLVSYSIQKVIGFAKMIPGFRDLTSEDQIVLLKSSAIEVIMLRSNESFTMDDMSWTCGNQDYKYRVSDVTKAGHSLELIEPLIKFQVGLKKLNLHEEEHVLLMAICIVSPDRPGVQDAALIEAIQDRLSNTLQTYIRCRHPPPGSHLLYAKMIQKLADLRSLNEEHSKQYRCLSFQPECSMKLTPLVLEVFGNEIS
#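 Two reagent solutions held at 4 deg C in the dark were dispensed, compounds pinned at 23 nl, and the mixture incubated 2 h at room temperature. Read-out: fluorescence polarization of VDR–SRC2-3 peptide binding.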
# Sfp inh – inhibitors of Bacillus subtilis Sfp phosphopantetheinyl transferase | actives 3.5% (n = 310,000) | Biochemical Sfp PPTase activity, qHTS | Q9F4F7 | Potency, µM, without a hit: largest response in the series, negative = inhibition, usual class: inhibitors;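 also: the enzyme is Sfp with the accession as filed and its product quenches rhodamine fluorescence; 0% = enzyme reaction without inhibitor and -100% = no enzyme wells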
#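 Reaction rates are the 30-min fluorescence difference (ex 525, em 598 nm) in wells containing 15 nM Sfp, 5 uM rhodamine-CoA and 12.5 uM BHQ-2-YbbR at pH 7.6 with 10 mM MgCl2.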
# IDH1 R132H inh – inhibitors of human mutant IDH1 R132H; O75874; IDH1-R132H enzyme, NADPH consumption, diaphorase/resazurin fluorescence; Potency, µM (doses to about 76.6 µM), for the others: at the top dose activity change, negative = inhibition, actives largely listed as inhibitors; actives 0.093% (n = 390,000); AID 602179; also: nearly all actives have a fitted effect of over 65% in size
#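 IDH1-R132H (0.5 ug/mL) preincubated 30 min with compound, then NADPH (0.016 mM) and alpha-KG (2 mM) added; 80 min at RT, pH 7.5. Remaining NADPH coupled via diaphorase/resazurin to fluorescence (540/590 nm); concentration-response curves normalized to no-enzyme control.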
# TrxR1 substrate – substrates of rat thioredoxin reductase 1; actives 0.01% (n = 390,000); O89049; Potency, µM (series often up to 114 µM), for the others: at the highest dose activity change, negative = substrate turnover; AID 588456; purified TrxR1 substrate turnover, NADPH consumption readout; also: nearly all actives have a fitted effect of over 50% in size
#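 Rat TrxR1, dispensed at 90 nM, was prereduced with 400 uM NADPH (final) for 5 min at ~22 deg C, then incubated with compound 15 min before 400 uM selenite. A first-read NADPH fluorescence drop versus no-compound background flagged substrates.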
# PLK1 PBD block – PLK1 (human) polo-box domain binding inhibition. P53350. Plk1 PBD binding of FITC phosphopeptide, fluorescence polarization. Potency, µM, for the others: max response, negative = inhibition, usual class: inhibitors. actives 2.8% (n = 360,000); also: series mostly up to about 57 µM; nearly all actives have a fitted effect of over 65% in size
# rTrxR1 inhibitor – rat TrxR1 inhibition | O89049 | recombinant rTrxR1, NADPH fluorescence consumption, selenite substrate | Potency, µM (highest dose often 114 µM), without a hit: at the top dose activity change, negative = inhibition, most hits filed as inhibitors | actives 1% (n = 390,000) | AID 588453; also: nearly all actives have a fitted effect of over 65% in size
#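 Rat TrxR1 (90 nM in the dispensed reagent) was pre-reduced with 400 uM NADPH for 5 min at room temperature, then incubated with compound for 15 min. After 400 uM selenite was added, NADPH fluorescence (Ex 340/Em 450 nm) was followed for 8 min.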
# Active calls of the source: *; ? = inconclusive; . = no result shown; ! = repeats disagree; [ ] = another dose, or the depositor's remark. Sampled rows, rich in hits. Any-hit rate of the full collection: about 5.2%. Calls follow the shape of the dose curve; as a rule, active = well fitted curve in the direction sought with a large enough effect; inconclusive = small, poorly fitted or top-dose-only effect, or another doubt; inactive = no such curve, though single readings can be large; an effect the other way counts as inactive or inconclusive. Unless noted, % is scaled to controls: 0 for no effect and ±100 for the full control effect; potency is read from the fitted curve at half-maximal effect.
SMILES,VDR inhibitor,Sfp inh,IDH1 R132H inh,TrxR1 substrate,PLK1 PBD block,rTrxR1 inhibitor
CCCCCCC#CC1C=CC(OC(=O)OCC)C(COC(=O)OCC)O1 (stereo not drawn),.,-3%,.,.,.,.
COc1ccc(N=C2NC(=O)/C(=C\C=C\c3ccco3)S2)cc1,1%,?,-4%,-8%,21µM*,-47%
CCC1=C(OC(=O)N(CC)CC)N2C(=O)OC(=NCCOC)[C@]2(C)[C@H]2C1=CC[C@H]1C(=O)NC(=O)[C@H]12,.,32%,.,.,.,.
O=C(NC1CCC(O)CC1)c1cc(-c2ccco2)nc2ccccc12 (stereo not drawn),-24%,18µM*,0%,137%,?,?
NCCN(Cc1ccc(Cl)c(Cl)c1)c1ccc(Br)cn1,7%,.,.,-4%,.,-11%
COC(=O)C[C@@H]1C=C[C@@H](NS(=O)(=O)c2ccc(OC)cc2)[C@@H](CO)O1,.,.,.,.,4%,.
CN(Cc1ccccc1)c1ccc(-c2nc(-c3ccncc3)no2)cc1[N+](=O)[O-],8%,.,3%,-6%,.,6%
CCOc1ccc(NC(=O)CN2CCN(c3ccc(F)cc3)CC2)cc1S(=O)(=O)N1CCCC1,.,.,5%,.,-15%,.
O=C(NC(=S)Nc1ccc(CN2CCCCC2)cc1)c1cccc(OCc2ccccc2)c1,-24%,79µM*,5%,-8%[57.1 µM],-9%,-21%[57.1 µM]
NCCCC(N)CC(=O)NC1CNC(=O)C(C2CC(O)N=C(N)N2)NC(=O)/C(=C/NC(N)=O)NC(=O)C(CO)NC(=O)C(CO)NC1=O (stereo not drawn),2%,10%,.,.,.,.
CCN(CC)S(=O)(=O)c1cccc(C(=O)N2CC(O)CC2C(=O)OC)c1 (stereo not drawn),-11%,10%,-2%,-16%[57.1 µM],30µM*,-9%[57.1 µM]
CC(=O)C1=C(C)N(CC2CC2)C(=O)N[C@H]1c1cccs1,-3%,25%,0%,1%[57.1 µM],-11%,4%[57.1 µM]
COc1ccc(CN2CCc3ccccc3C2)cc1Br,5%,79µM*,4%,4%,-7%,26%
O=S(=O)(Nc1nc2ccccc2nc1Cl)c1ccc(Br)cc1,-7%,71µM*,12%,7%,-15%,-28%
CN(Cc1ccccc1)C(=O)Cn1nnc(-c2ccccc2)c1COc1ccccc1,.,.,.,.,-9%,.
COc1cc(CN2CC(=O)N(c3cccc(Cl)c3C)C2=S)cc(OC)c1OC,-5%,4%,-9%,3%,-5%,25%
Cc1ccc(NC2CCCN(C(=O)c3ccc(F)cc3)C2)cc1C (stereo not drawn),?,-2%,-2%,3%[57.1 µM],6.7µM*,18%[57.1 µM]
Cc1c(N/C(=N/S(=O)(=O)c2cc([N+](=O)[O-])ccc2Cl)c2ccccc2)c(=O)n(-c2ccccc2)n1C,-14%,5%,-3%,-5%,-14%,17%[57.1 µM]
S=c1[nH]nc(-c2ccc(Cl)cc2)n1/N=C/C=C/c1ccco1,-7%,56µM*,0%,-9%,27µM*,-32%
O=C(CCCOc1ccc(Cl)cc1Cl)Nc1ccc(O)cc1C(=O)O,-15%,16%,-17%,27%,4%,5%
CCOc1ccc(C(=O)Nc2nnc(C(C)C)s2)cc1OCC,-2%,89µM*,3%,4%,-12%,2%
O=C(NNS(=O)(=O)c1ccccc1[N+](=O)[O-])c1ccc(O)cc1,-4%,7%,-3%,5%,24µM*,14%
Cc1ccc(Nc2nc(CSc3nnc(-c4ccncc4)n3C)cs2)cc1,-19%,40µM*,0%,0%,-4%,-2%
CCSc1nnc2ccc(-c3ccc(OC)c(OC)c3)nn12,?,6%,5%,1%,21µM*,15%
COc1ccc(OC)c(/C=C/c2cc3ccccc3c[n+]2C)c1,.,.,.,-9%,.,-5%
SMILES,VDR inhibitor,Sfp inh,IDH1 R132H inh,TrxR1 substrate,PLK1 PBD block,rTrxR1 inhibitor
COc1ccccc1C(=O)Oc1ccc2c(c1)O/C(=C\c1ccncc1)C2=O,35µM*,6%,?,-6%,0%,?
O=C(CNC(=O)c1ccc(Cl)cc1Cl)OCn1nnc2ccccc2c1=O,-9%,.,1%,5%,-17%,?
NNc1nc2cc3c(cc2s1)OCCO3,6%,40µM*,-3%,0%,?,26%
COc1cc(NC(=O)C/C(C)=N/NC(=O)C(=O)NC2CCCCC2)c(OC)cc1Cl,-1%,8%,2%,2%,4%,10%
CN(C)C(=O)c1ccc(-c2nc(N3CCOCC3)c3ccccc3n2)cc1,1%,7%,.,.,.,.
N#Cc1ccsc1NC(=O)C1CCN(S(=O)(=O)c2cccs2)CC1,16%,.,0%,0%[57.1 µM],-5%,7%[57.1 µM]
CCOC(=O)c1nnn(-c2ccc(OC)cc2)c1N,13%,20%,-3%,2%,-14%,20%
COc1ccc(Cl)cc1NC(=O)C(=O)NCc1ccc(Cl)cc1,-16%,.,2%,1%,.,1%
[O-]c1n[n+](-c2ccc(Cl)cc2)cc2ccccc12,?,12%,-1%,5%[57.1 µM],3.4µM*,25%[57.1 µM]
O=C(O)CC1S/C(=N/N=C/c2ccc(-c3ccccc3[N+](=O)[O-])o2)NC1=O (stereo not drawn),79µM*,22µM*,-4%,?,-20%,?
O=C(NCc1ccco1)C1c2ccccc2Oc2ccccc21,-23%,40µM*,10%,-3%[57.1 µM],-24%,6%[57.1 µM]
Nc1c2c(nc3ccc(Br)cc13)N(Cc1ccccc1)CC2,-7%,?,-2%,-4%,-17%,18%
COC(=O)CSCc1nc2ccccc2[nH]c1=O,?,-29%,11%,-5%,12µM*,23%
CSc1ccccc1NC(=O)c1ccc([N+](=O)[O-])cc1,?,56µM*,4%,-3%[57.1 µM],24µM*,10%[57.1 µM]
COc1ccc(C(=S)Nc2ccc(C)cc2)cc1,?,32µM*,2%,-6%,21µM*,-18%
COc1ccc(N2CCN(S(=O)(=O)c3ccc(OC)c(C(=O)N4CCCC4)c3)CC2)cc1,-13%,6%,5%,-8%[57.1 µM],4%,41%[57.1 µM]
Cn1ncc(S(=O)(=O)Cc2ccccc2)c(Cl)c1=O,?,6.3µM*,16%,10%[57.1 µM],3.4µM*,1.1µM*
Cc1ccccc1CNC(=O)c1cnc2sc(N3CCC(C)CC3)nn2c1=O,16%,.,-7%,17%[57.1 µM],.,25%[57.1 µM]
Cn1c(=O)c(N)c2c3c(c(Br)ccc31)C(=O)c1ccccc1-2,-13%,1%,-10%,-7%,0.6µM*,-5%
O=[N+]([O-])c1cnccc1Nc1ccccc1,?,12%,-3%,-4%,27µM*,-5%

# Assay outcomes: PubChem BioAssay, National Center for Advancing Translational Sciences (NCATS)
